Data as given in PubChem BioAssay (EPA / NIEHS).
Records with an inconclusive call do not appear. Calls of active or inactive are those of the source. The calls were made as follows, unless noted: active = hit-call score of the fitted dose curve at least 0.9, where 1 is the maximum; inactive = score below 0.9.

Tests used:
[1] = target: Paired box protein Pax-6 (Homo sapiens) (UniProt P26367); assay: ATG_Pax6_CIS: Attagene CIS-FACTORIAL HepG2 Assay for human Paired Box 6 (PAX6) (AID 2282956); conditions: HepG2 CIS-FACTORIAL PAX6 reporter transcription, RNA readout; actives raise or lower the signal
Sequence of Paired box protein Pax-6 (Homo sapiens) (P26367 whole entry, looked up): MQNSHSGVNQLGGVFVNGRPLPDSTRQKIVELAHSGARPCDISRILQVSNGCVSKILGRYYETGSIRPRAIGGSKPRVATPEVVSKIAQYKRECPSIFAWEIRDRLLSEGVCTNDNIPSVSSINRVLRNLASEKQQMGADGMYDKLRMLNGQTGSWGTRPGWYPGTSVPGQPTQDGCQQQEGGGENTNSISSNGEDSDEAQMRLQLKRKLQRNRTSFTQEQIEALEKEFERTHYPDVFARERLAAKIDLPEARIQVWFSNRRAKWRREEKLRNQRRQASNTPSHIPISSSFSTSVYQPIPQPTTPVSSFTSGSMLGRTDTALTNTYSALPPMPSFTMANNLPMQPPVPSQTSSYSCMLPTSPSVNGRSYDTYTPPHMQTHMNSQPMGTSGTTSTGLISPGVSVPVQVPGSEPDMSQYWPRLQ
Outline: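 Readout: reporter transcript fluorescence after RT-PCR and capillary electrophoresis. Cells: HepG2, transiently transfected with cis-regulated MRTUs. Exposure 24 h. Gain or loss of signal fitted bidirectionally relative to DMSO.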

[2] = ATG_PXRE_CIS: Attagene CIS-FACTORIAL HepG2 Assay for human Pregnane X Receptor Element (PXRE) (AID 2282957); conditions: HepG2 Attagene CIS-FACTORIAL PXRE reporter, mRNA; actives raise or lower the signal
Outline: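 Fluorescent capillary electrophoresis of amplified reporter cDNA gave the signal, collected 24 h after dosing HepG2 cells that held transfected cis-element reporter constructs.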

[3] = ATG_PPRE_CIS: Attagene CIS-FACTORIAL HepG2 Assay for human Peroxisome Proliferator-activated Response Element (PPRE) (AID 2282958); conditions: HepG2 PPRE cis-element reporter, Attagene transcription factor profiling; actives raise or lower the signal
Outline: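 DMSO served as negative control and baseline for bidirectional curve fitting. Signal came from PPRE-regulated reporter mRNA in HepG2 cells, measured 24 h post-dosing by RT-PCR, 6-FAM primer extension and capillary electrophoresis.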

[4] = ATG_RORE_CIS: Attagene CIS-FACTORIAL HepG2 Assay for human RAR-related Orphan Receptor Element (RORE) (AID 2282959); conditions: HepG2 Attagene cis-factorial RORE reporter, mRNA; actives raise or lower the signal
Outline: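 Transfect HepG2 with MRTUs; treat 24 h; extract RNA; RT with oligo(dT); PCR with reporter-specific primers; 6-FAM primer extension; HpaI digest 2 h at 37 C; capillary electrophoresis. Fit vs DMSO, bidirectional.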

[5] = ATG_Sox_CIS: Attagene CIS-FACTORIAL HepG2 Assay for human SRY-box transcription factor (SOX) (AID 2282960); conditions: HepG2 Attagene cis-factorial SOX reporter, mRNA; actives raise or lower the signal
Outline: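 Fluorescence-labelled cDNA fragments from reporter transcripts, sized by CE, give the signal. Cells: HepG2, transiently transfected with cis-regulated reporter units. Exposure 24 h; DMSO negative control; bidirectional curve fitting.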

[6] = target: Transcription factor Sp1 (Homo sapiens) (UniProt P08047); assay: ATG_Sp1_CIS: Attagene CIS-FACTORIAL HepG2 Assay for human Specificity Protein 1 (Sp1) (AID 2282961); conditions: HepG2 Sp1 cis-reporter transcription, actives raise or lower the signal
Sequence of Transcription factor Sp1 (Homo sapiens) (P08047 whole entry, looked up): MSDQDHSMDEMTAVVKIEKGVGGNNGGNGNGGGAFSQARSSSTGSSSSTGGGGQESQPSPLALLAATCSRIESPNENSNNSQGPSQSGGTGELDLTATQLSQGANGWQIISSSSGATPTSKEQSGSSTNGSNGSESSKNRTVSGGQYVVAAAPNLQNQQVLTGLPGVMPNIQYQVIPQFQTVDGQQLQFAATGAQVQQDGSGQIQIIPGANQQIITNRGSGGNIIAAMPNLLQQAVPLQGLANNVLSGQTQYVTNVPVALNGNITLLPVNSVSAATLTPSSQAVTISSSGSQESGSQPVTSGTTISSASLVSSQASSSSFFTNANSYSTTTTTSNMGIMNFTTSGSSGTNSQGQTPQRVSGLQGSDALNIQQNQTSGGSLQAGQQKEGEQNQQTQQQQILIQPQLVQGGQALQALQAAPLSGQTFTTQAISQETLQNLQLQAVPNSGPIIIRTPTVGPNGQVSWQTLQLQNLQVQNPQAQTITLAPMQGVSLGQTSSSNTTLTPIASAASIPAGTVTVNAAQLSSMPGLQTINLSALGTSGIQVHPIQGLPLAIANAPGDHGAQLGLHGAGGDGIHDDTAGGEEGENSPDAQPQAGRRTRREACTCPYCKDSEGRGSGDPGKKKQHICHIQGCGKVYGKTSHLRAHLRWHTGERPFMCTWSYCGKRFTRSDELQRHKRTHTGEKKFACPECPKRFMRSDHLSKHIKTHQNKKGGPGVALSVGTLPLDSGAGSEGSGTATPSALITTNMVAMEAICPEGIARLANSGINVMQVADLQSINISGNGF
Outline: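 Chemicals are dosed onto HepG2 cells transfected with multiple cis-promoter reporter constructs, and after 24 h reporter RNA is reverse-transcribed, PCR-amplified and resolved by capillary electrophoresis for fluorescence quantitation; activity is scored up or down against DMSO.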

[7] = ATG_SREBP_CIS: Attagene CIS-FACTORIAL HepG2 Assay for human Sterol Regulatory Element Binding (SREBP) (AID 2282962); conditions: HepG2 Attagene cis-factorial SREBP reporter, mRNA; actives raise or lower the signal
Outline: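 Readout: fluorescent reporter-transcript peaks resolved by capillary electrophoresis after RT-PCR. Cells were human HepG2 carrying transfected cis-promoter reporter constructs, dosed for 24 h. Gain or loss of signal was fitted against DMSO controls.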

[8] = target: Signal transducer and activator of transcription 3 (Homo sapiens) (UniProt P40763); assay: ATG_STAT3_CIS: Attagene CIS-FACTORIAL HepG2 Assay for human Signal Transducer and Activator of Transcription 3 (STAT3) (AID 2282963); conditions: HepG2, Attagene cis-factorial STAT3 reporter transcription; actives raise or lower the signal
Sequence of Signal transducer and activator of transcription 3 (Homo sapiens) (P40763 whole entry, looked up): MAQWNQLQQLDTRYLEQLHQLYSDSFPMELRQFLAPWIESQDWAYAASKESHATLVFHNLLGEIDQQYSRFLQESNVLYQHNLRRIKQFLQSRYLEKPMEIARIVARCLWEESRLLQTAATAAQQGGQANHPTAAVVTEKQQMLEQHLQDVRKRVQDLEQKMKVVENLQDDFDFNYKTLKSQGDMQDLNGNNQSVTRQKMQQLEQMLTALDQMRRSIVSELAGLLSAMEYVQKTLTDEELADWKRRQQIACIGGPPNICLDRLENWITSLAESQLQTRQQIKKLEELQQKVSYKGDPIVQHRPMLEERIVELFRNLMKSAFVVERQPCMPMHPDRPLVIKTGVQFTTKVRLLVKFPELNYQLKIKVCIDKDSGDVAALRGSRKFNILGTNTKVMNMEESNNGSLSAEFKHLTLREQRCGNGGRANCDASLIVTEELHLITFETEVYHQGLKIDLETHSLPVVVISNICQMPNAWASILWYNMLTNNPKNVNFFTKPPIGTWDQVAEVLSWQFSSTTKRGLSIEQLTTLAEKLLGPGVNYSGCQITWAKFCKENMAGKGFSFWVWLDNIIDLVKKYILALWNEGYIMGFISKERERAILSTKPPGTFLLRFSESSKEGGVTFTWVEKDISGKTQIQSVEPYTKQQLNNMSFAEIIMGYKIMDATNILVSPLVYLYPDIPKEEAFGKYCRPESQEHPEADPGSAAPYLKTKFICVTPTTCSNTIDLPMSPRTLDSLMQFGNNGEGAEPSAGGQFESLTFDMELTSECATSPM
Outline: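 HepG2, MRTU-transfected, 24 h dosing. RNA → RT → PCR → FAM label → HpaI → CE. Bidirectional fit vs DMSO.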

[9] = ATG_TA_CIS: Attagene CIS-FACTORIAL HepG2 Assay for human TA Basal Promoter (AID 2282964); conditions: HepG2 Attagene CIS-factorial TA basal promoter reporter; actives raise or lower the signal
Outline: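 Read-out: fluorescent reporter-transcript fragments resolved by capillary electrophoresis after RT-PCR and HpaI digestion. Source: HepG2 cells carrying transiently transfected multi-reporter cis constructs, treated 24 h. Endpoint fitted bidirectionally relative to DMSO.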

[10] = ATG_TCF_b_cat_CIS: Attagene CIS-FACTORIAL HepG2 Assay for human T-Cell-Factor with beta-catenin (TCF/b-cat) (AID 2282965); conditions: HepG2 TCF/beta-catenin cis-reporter transcription, actives raise or lower the signal
Outline: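 Using capillary electrophoresis as the read-out, labelled reporter cDNA fragments from transiently transfected HepG2 were sized and quantified. Exposure lasted 24 hours; activity in either direction was referenced to DMSO.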

[11] = ATG_TAL_CIS: Attagene CIS-FACTORIAL HepG2 Assay for human TAL Basal Promoter (AID 2282966); conditions: HepG2 Attagene cis-factorial TAL promoter reporter; actives raise or lower the signal;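 also: background control endpoint measuring basal TAL promoter reporter mRNA not a specific factor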
Outline: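 Transiently transfected HepG2 (cis-regulated reporter units), 24 h treatment, mRNA read by fluorescent CE after RT-PCR; bidirectional fit, DMSO baseline.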

[12] = target: Estrogen receptor (Homo sapiens) (UniProt P03372); assay: ATG_ERa_TRANS: Attagene TRANS-FACTORIAL HepG2 Assay for human Estrogen Receptor alpha (ERa) (AID 2282970; active = hit-call score of the fitted dose curve at least 0.9, where 1 is the maximum); conditions: HepG2 Attagene TRANS ERa GAL4 reporter, mRNA
Sequence of Estrogen receptor (Homo sapiens) (P03372 whole entry, looked up, the tested form may be a part): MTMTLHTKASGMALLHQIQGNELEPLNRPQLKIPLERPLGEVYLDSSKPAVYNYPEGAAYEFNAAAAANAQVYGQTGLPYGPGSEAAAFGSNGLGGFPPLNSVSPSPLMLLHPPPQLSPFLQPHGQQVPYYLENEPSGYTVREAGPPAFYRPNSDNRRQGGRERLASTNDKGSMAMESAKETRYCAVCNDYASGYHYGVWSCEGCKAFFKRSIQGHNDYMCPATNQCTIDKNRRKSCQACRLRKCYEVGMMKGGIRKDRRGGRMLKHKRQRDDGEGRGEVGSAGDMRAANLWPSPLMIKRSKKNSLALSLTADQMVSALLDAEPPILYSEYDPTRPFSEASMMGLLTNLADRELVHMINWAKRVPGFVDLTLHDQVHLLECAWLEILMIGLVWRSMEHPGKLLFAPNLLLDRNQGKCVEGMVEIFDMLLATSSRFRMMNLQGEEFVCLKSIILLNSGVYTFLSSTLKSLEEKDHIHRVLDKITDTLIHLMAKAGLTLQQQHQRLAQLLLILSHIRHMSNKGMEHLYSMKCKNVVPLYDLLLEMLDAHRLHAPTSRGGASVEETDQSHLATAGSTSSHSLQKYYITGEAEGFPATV
Outline: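 One of 30 multiplexed endpoints from a HepG2 TRANS system, this one reports ERa-Gal4-driven reporter mRNA. Transcripts were quantified 24 hours post-dosing by fluorescent RT-PCR and capillary electrophoresis, with activity scored as induction over DMSO.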

[13] = target: X-box-binding protein 1 (Homo sapiens) (UniProt P17861); assay: ATG_Xbp1_CIS: Attagene CIS-FACTORIAL HepG2 Assay for human X-box Binding Protein 1 (XBP1) (AID 2282972); conditions: HepG2 XBP1 cis-element reporter, Attagene multiplex; actives raise or lower the signal
Sequence of X-box-binding protein 1 (Homo sapiens) (P17861 whole entry, looked up, the tested form may be a part): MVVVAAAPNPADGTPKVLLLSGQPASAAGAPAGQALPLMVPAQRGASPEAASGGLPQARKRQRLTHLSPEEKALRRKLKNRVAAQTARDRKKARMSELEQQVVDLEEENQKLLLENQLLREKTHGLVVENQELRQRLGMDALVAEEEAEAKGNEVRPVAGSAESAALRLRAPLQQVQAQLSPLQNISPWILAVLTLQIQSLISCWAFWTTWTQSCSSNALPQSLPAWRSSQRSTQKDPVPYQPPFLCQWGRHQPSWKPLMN
Outline: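 Read-out: fluorescent reporter mRNA fragments resolved by capillary electrophoresis after RT-PCR. Human HepG2 liver cells carried transfected cis-promoter reporter units and were exposed to chemicals for 24 hours. Gain or loss of signal fitted relative to DMSO baseline.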

[14] = ATG_GAL4_TRANS: Attagene TRANS-FACTORIAL HepG2 Assay for GAL4 (Internal Marker) (AID 2282976; active = hit-call score of the fitted dose curve at least 0.9, where 1 is the maximum); conditions: HepG2 Attagene TRANS GAL4 internal marker reporter
Outline: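 HepG2 cells transiently transfected with multiplexed GAL4-UAS reporter constructs were dosed for 24 h. Reporter mRNA was measured by RT-PCR, 6-FAM primer extension, HpaI digestion and capillary electrophoresis, and gain of signal was fitted relative to DMSO.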

[15] = ATG_TGFb_CIS: Attagene CIS-FACTORIAL HepG2 Assay for human Transforming Growth Factor (TGF) (AID 2282967); conditions: HepG2 Attagene CIS TGFb reporter, mRNA transcription; actives raise or lower the signal
Outline: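 Transient MRTU transfection of HepG2 (FuGene 6). Dose 24 h. TriZol RNA, oligo(dT) RT, PCR, 6-FAM primer extension, HpaI cut, CE. Bidirectional fit, DMSO = baseline.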

[16] = ATG_VDRE_CIS: Attagene CIS-FACTORIAL HepG2 Assay for human Vitamin D Receptor Element (VDRE) (AID 2282968); conditions: HepG2 VDRE cis-reporter transcription, actives raise or lower the signal
Outline: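 Steps: transfect HepG2 with multiple reporter transcription units; dose chemicals 24 h; isolate RNA; RT-PCR; label with 6-FAM primer extension; HpaI digest; capillary electrophoresis. Curves fitted both directions against DMSO.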

[17] = target: Steroid hormone receptor ERR1 (Homo sapiens) (UniProt P11474); assay: ATG_ERRa_TRANS: Attagene TRANS-FACTORIAL HepG2 Assay for human Estrogen-Related Receptor alpha (ERRa) (AID 2282971; active = hit-call score of the fitted dose curve at least 0.9, where 1 is the maximum); conditions: HepG2 Attagene TRANS reporter, ERRa transactivation
Sequence of Steroid hormone receptor ERR1 (Homo sapiens) (P11474 whole entry, looked up, the tested form may be a part): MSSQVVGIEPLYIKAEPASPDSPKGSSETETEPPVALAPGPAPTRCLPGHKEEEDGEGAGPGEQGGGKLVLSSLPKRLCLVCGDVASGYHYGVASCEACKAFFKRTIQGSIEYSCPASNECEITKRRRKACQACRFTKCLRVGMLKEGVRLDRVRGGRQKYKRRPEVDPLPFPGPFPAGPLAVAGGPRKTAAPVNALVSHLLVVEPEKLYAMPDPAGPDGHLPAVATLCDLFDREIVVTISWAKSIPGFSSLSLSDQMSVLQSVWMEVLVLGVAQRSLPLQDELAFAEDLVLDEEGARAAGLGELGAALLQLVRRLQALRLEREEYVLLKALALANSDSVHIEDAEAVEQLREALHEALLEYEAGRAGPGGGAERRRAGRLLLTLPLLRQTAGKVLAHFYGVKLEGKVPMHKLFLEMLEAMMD
Outline: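 HepG2 cells transiently transfected with multiplexed GAL4-UAS reporter units reading chimeric ERRa-Gal4 activity; 24 h compound exposure. Reporter mRNA measured by RT-PCR, 6-FAM labelling, HpaI digest and capillary electrophoresis; gain of signal fitted versus DMSO baseline.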

[18] = ATG_M_19_TRANS: Attagene TRANS-FACTORIAL HepG2 Assay for M19 Transcription Factor (Internal Marker) (AID 2282974; active = hit-call score of the fitted dose curve at least 0.9, where 1 is the maximum); conditions: HepG2 Attagene TRANS-FACTORIAL M19 internal marker reporter
Outline: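 Multiplexed TRANS format: HepG2 liver cells bearing transient GAL4-UAS reporter units, chemical treatment 24 h, reporter transcripts quantified by RT-PCR plus capillary electrophoresis. DMSO defines baseline.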

[19] = target: Estrogen-related receptor gamma (Homo sapiens) (UniProt P62508); assay: ATG_ERRg_TRANS: Attagene TRANS-FACTORIAL HepG2 Assay for human Estrogen-Related Receptor gamma (ERRg) (AID 2282977; active = hit-call score of the fitted dose curve at least 0.9, where 1 is the maximum;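 also: hits increase reporter signal over DMSO so potencies reflect activators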); conditions: HepG2 Attagene TRANS reporter, ERRg transactivation
Sequence of Estrogen-related receptor gamma (Homo sapiens) (P62508 whole entry, looked up, the tested form may be a part): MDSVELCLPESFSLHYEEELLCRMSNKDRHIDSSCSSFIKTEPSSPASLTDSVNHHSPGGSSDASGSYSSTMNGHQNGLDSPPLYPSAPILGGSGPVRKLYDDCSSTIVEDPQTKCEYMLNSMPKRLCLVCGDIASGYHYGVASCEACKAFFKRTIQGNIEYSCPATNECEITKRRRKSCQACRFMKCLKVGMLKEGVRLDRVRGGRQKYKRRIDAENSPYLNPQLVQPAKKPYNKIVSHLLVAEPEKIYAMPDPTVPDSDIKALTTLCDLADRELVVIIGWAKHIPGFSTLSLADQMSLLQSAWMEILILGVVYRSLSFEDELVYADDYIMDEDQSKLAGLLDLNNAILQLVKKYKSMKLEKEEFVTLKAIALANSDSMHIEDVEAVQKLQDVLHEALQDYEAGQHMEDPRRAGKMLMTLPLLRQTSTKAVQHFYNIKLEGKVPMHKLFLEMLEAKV
Outline: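 Exogenous NR-Gal4 chimera activity measured as reporter transcript induction after 24 h in transiently transfected HepG2 cells. RNA reverse-transcribed, PCR-amplified, 6-FAM-labelled and resolved by capillary electrophoresis; increase over DMSO baseline.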

[20] = target: Nuclear receptor subfamily 1 group I member 3 (Homo sapiens) (UniProt Q14994); assay: ATG_CAR_TRANS: Attagene TRANS-FACTORIAL HepG2 Assay for human Constitutive Androstane Receptor (CAR) (AID 2282969; active = hit-call score of the fitted dose curve at least 0.9, where 1 is the maximum;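 also: activators raise reporter mRNA above DMSO so AC50 marks induction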); conditions: HepG2 Attagene TRANS-FACTORIAL CAR reporter
Sequence of Nuclear receptor subfamily 1 group I member 3 (Homo sapiens) (Q14994 whole entry, looked up, the tested form may be a part): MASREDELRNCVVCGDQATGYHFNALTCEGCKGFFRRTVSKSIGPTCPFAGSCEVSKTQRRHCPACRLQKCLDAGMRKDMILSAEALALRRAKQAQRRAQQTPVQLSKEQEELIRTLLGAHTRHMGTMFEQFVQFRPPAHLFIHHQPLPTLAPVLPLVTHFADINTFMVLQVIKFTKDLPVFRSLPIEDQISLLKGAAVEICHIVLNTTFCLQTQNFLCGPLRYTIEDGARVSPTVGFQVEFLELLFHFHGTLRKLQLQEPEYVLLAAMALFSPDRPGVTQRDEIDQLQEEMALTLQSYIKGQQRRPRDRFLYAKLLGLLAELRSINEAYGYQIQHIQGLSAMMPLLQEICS
Outline: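 Steps: transient transfection of HepG2 with multiple GAL4-UAS reporter units; 24 h compound incubation; RNA isolation, RT-PCR, 6-FAM primer extension, HpaI digest; capillary electrophoresis. Gain-of-signal relative to DMSO negative control.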

Measured: AC50

CCCCCCCC/C=C\CCCCCCCC(=O)O
inactive: [1] | [2] | [3] | [4] | [5] | [6] | [7] | [8] | [9] | [10] | [11] | [12] | [13] | [14]

CCCC(=O)OCc1ccccc1
inactive: [1] | [2] | [3] | [4] | [5] | [6] | [8] | [9] | [10] | [11] | [15] | [16] | [17] | [13] | [18] | [14]

CC(C)(C)c1ccc(-c2ccc(C(C)(C)C)cc2)cc1
inactive: [1] | [2] | [3] | [4] | [5] | [6] | [7] | [8] | [10] | [11] | [15] | [12] | [13]

O=Nc1ccc(O)cc1
inactive: [1] | [2] | [3] | [4] | [5] | [6] | [7] | [8] | [10] | [11] | [13]
active: [12] 48.5 µM

CCCCCCCCO[C@@H]1O[C@H](CO)[C@@H](O)[C@H](O)[C@H]1O
inactive: [1] | [2] | [3] | [4] | [5] | [6] | [8] | [9] | [10] | [11] | [15] | [16] | [13] | [18] | [14]

O=C(O)c1cc2ccccc2nc1C(=O)O
inactive: [1] | [2] | [3] | [4] | [5] | [6] | [7] | [9] | [10] | [11] | [15] | [16] | [13]

CCCCCCCC/C=C\CCCCCCCC(=O)OCCO
inactive: [1] | [3] | [4] | [5] | [6] | [7] | [9] | [10] | [11] | [15] | [16] | [12] | [13]
active: [2] 12.8 µM

NC(=O)C1CO1 (stereo unspecified)
inactive: [1] | [2] | [3] | [4] | [5] | [6] | [7] | [9] | [10] | [11] | [15] | [16] | [13] | [18]

O=C(Nc1ccccc1)c1ccccc1O
inactive: [1] | [4] | [5] | [6] | [7] | [9] | [10] | [11] | [15] | [17] | [19]
active: [2] 27.4 µM | [3] 100 µM | [12] 27.2 µM | [13] 44.4 µM

CC[C@H]1OC(=O)[C@H](C)[C@@H](O[C@H]2C[C@@](C)(OC)[C@@H](O)[C@H](C)O2)[C@H](C)[C@@H](O[C@@H]2O[C@H](C)C[C@H](N(C)C)[C@H]2O)[C@](C)(O)C[C@@H](C)C(=NOCOCCOC)[C@H](C)[C@@H](O)[C@]1(C)O
inactive: [1] | [2] | [3] | [4] | [5] | [6] | [7] | [9] | [10] | [11] | [15] | [16] | [12] | [13] | [18] | [14]

O=C(c1ccc(O)cc1)c1ccc(O)cc1O
inactive: [1] | [4] | [5] | [6] | [8] | [9] | [10] | [11] | [20] | [13] | [18] | [14]
active: [2] 35.8 µM | [3] 100 µM | [7] 100 µM | [12] 1.03 µM

Cc1ccc(OC(=O)CC(C)C)cc1
inactive: [1] | [2] | [3] | [4] | [5] | [6] | [8] | [9] | [10] | [11] | [15] | [20] | [12] | [13] | [14]

Cc1ccc2c(c1)C(=O)c1ccccc1C2=O
inactive: [1] | [3] | [4] | [5] | [6] | [8] | [9] | [10] | [11] | [15] | [16] | [20] | [13] | [14]
active: [2] 6.22 µM | [12] 12.4 µM

CC(=O)OCc1ccco1
inactive: [1] | [2] | [3] | [4] | [5] | [6] | [7] | [8] | [10] | [11] | [15] | [16] | [20] | [12] | [13] | [14] | [19]
